About 8,800 targets were measured; listed, in parts, are those with a hit and a random draw of the rest. About 0.5% of all pairs of compound and target were hits. Values without a mark were called inactive.
Columns and labels:
Assay in all cases: log2 fold change, soluble protein after heating vs DMSO (PISA); higher = thermal stabilisation; K562 lysate, 10 uM; active = over 0.2 and 3.5 SD of the protein, either way, in both replicates (recomputed)
[1] = compound: C1=CC=C(C=C1)[C@H](COC2=CC3=C(C=C2)NC(=O)N3)NC(=O)C4=CC=CN(C4=O)CC5=CC(=C(C=C5)F)F
In short: (§1)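 Thermal stability, expressed as log-two fold change relative to solvent controls, is given from duplicates. Crude K562 extract in PBS pH 7.4 with 1 mM MgCl2, at 1 mg/mL protein, was treated with 10 μM compound for 30 min and heated in aliquots for 3 min across 48°C-58°C. After pooling, adjustment to 0.5% NP-40 at 4°C and centrifugation at 21,000xg for 90 min, supernatant protein was measured by TMTpro 16plex LC-MS/MS with channel sums equalised.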

[2] = compound: CC1=C(SC2=C1C(=N[C@H](C3=NN=C(N32)C)CC(=O)N)C4=CC=C(C=C4)Cl)C
In short: as §1

[3] = compound: CC1=C2C(=CC=C1)N=C(N(C2=O)C3=CC=CC=C3C)CN4C=NC5=C(N=CN=C54)N
In short: as §1

[4] = compound: Cc1sc2c(c1C)C(c1ccc(Cl)cc1)=N[C@@H](CC(=O)OC(C)(C)C)c1nnc(C)n1-2
In short: as §1

[5] = compound: c1ccc([C@@H]2C[C@H]2NC2CCNCC2)cc1
In short: as §1

Sequence of UniProt Q9UJC5 (Q9UJC5 whole entry, looked up): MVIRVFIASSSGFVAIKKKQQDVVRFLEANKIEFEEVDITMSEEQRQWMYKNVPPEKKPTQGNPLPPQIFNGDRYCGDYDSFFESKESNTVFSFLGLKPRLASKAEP
Sequence of UniProt Q96BI1 (Q96BI1 whole entry, looked up): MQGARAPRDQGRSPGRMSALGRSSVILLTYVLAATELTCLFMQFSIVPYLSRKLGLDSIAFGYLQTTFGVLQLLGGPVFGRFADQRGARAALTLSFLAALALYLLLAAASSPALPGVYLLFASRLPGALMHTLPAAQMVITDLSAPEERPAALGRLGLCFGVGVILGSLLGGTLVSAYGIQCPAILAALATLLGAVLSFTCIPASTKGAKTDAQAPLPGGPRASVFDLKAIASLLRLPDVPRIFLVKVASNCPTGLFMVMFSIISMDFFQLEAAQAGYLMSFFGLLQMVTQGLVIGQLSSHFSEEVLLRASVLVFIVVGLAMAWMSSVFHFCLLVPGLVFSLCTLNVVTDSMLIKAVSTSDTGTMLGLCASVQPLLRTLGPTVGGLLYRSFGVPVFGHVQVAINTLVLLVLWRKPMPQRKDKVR
Sequence of UniProt B2RUZ4 (B2RUZ4 whole entry, looked up): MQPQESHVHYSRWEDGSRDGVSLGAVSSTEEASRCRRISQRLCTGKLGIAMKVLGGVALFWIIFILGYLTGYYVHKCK
Sequence of UniProt O60225 (O60225 whole entry, looked up): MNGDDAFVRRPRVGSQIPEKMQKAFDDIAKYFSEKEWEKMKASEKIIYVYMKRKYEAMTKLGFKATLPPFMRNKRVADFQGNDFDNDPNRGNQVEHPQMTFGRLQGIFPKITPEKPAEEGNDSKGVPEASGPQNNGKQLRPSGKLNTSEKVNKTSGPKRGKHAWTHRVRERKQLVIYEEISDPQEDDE
Sequence of UniProt Q9H668 (Q9H668 whole entry, looked up): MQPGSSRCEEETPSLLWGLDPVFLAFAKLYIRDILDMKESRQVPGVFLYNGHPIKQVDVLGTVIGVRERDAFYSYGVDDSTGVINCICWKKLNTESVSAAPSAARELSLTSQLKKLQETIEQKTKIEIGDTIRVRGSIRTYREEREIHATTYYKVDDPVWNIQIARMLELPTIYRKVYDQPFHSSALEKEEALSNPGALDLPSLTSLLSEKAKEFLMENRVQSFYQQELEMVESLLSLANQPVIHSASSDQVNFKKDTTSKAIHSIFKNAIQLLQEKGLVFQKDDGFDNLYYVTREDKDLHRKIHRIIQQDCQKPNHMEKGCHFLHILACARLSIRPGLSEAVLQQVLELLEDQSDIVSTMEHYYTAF
Sequence of UniProt Q8TCT8 (Q8TCT8 whole entry, looked up): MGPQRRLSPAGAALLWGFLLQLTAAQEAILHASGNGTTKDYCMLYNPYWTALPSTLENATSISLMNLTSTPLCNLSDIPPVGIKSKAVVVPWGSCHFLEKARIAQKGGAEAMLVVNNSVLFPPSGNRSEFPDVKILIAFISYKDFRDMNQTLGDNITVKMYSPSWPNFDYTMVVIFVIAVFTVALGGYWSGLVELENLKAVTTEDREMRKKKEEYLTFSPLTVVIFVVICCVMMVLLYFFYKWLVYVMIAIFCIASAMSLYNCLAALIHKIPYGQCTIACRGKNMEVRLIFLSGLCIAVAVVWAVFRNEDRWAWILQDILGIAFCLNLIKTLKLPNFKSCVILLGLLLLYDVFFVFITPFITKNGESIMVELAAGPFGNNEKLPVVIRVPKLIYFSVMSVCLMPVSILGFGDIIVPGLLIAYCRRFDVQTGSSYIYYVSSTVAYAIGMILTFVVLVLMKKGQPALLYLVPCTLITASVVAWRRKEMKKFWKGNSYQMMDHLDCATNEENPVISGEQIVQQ
Sequence of UniProt P12931 (P12931 whole entry, looked up): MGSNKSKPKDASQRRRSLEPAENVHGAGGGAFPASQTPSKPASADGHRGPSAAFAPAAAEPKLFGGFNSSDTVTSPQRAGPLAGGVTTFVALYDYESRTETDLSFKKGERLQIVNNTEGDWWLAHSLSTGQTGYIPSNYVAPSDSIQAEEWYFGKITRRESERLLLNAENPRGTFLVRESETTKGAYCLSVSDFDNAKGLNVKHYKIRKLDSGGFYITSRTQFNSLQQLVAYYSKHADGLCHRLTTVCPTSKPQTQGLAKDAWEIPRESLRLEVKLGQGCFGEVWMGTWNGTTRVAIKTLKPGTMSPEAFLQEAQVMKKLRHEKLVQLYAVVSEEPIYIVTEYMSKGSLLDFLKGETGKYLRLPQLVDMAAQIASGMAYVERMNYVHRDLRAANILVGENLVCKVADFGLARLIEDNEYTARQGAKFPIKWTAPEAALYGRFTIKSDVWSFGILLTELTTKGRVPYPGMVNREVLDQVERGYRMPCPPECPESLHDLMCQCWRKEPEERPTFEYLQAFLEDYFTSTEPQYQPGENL
Sequence of UniProt Q92844 (Q92844 whole entry, looked up): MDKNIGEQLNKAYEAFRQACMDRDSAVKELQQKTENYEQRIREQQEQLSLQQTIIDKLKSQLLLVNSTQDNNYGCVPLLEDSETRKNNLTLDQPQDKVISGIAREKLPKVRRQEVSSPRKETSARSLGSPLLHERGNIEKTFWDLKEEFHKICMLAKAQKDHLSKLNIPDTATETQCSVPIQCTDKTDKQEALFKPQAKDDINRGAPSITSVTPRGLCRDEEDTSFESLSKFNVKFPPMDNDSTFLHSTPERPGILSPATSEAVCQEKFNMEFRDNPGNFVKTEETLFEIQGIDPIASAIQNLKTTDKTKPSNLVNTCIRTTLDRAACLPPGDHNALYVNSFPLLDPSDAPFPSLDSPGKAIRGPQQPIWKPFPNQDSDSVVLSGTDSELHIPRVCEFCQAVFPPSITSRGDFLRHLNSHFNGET
Sequence of UniProt P29353 (P29353 whole entry, looked up): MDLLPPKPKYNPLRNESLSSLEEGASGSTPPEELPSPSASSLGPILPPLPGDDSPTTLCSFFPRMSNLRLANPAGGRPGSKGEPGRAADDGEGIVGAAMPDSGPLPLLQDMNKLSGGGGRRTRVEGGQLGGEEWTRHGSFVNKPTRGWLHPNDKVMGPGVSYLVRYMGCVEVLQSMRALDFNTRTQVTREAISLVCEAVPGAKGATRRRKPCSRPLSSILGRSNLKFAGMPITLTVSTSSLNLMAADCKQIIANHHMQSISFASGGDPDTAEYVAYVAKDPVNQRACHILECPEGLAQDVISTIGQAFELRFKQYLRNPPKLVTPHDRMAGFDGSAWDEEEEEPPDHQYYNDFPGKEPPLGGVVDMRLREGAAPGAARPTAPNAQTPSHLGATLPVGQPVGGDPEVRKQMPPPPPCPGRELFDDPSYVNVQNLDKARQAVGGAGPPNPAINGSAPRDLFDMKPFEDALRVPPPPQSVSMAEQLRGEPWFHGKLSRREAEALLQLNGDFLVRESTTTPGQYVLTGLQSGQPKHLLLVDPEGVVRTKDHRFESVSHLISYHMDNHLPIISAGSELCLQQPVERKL
Sequence of UniProt Q8N196 (Q8N196 whole entry, looked up): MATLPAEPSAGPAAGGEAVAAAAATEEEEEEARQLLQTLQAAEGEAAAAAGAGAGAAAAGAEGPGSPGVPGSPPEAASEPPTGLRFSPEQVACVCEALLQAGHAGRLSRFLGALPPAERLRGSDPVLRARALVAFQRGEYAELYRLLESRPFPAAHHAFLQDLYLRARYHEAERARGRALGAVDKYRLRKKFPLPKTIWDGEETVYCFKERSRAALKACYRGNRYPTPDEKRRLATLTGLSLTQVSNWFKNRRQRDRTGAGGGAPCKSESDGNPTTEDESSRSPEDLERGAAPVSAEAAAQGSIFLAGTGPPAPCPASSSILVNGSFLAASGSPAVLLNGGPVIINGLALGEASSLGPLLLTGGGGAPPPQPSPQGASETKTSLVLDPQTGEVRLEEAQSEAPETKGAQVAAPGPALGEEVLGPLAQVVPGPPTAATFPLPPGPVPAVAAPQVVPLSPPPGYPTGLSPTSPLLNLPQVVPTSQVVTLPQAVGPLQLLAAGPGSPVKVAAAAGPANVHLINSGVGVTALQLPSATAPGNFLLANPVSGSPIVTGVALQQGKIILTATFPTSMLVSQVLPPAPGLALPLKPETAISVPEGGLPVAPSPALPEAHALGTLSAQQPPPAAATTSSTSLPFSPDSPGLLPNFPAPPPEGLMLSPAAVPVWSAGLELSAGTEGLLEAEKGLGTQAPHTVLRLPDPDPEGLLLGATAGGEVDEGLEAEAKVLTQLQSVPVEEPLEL
Sequence of UniProt O00161 (O00161 whole entry, looked up): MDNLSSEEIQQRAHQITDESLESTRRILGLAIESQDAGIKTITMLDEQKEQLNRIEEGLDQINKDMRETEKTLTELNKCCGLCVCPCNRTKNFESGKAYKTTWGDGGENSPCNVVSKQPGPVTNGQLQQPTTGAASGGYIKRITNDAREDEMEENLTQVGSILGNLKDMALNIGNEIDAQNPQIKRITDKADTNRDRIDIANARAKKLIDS
Sequence of UniProt Q13309 (Q13309 whole entry, looked up): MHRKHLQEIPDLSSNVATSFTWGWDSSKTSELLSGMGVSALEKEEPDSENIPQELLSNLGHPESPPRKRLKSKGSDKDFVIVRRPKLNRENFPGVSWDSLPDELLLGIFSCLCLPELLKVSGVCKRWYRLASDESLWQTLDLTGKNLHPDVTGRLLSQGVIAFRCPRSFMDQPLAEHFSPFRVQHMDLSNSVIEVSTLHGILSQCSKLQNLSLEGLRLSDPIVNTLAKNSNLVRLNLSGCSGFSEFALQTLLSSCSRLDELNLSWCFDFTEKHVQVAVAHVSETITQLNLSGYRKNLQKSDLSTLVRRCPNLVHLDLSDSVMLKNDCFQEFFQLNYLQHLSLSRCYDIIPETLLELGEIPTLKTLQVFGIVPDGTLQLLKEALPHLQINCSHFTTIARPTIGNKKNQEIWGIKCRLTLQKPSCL
Sequence of UniProt P49675 (P49675 whole entry, looked up): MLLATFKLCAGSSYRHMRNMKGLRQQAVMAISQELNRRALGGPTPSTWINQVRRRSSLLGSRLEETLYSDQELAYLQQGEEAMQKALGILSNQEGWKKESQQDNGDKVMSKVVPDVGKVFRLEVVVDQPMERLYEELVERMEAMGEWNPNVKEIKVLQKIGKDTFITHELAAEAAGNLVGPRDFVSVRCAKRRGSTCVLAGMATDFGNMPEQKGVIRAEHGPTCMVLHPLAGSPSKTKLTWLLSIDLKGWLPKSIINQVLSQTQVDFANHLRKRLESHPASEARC

Target	log2 fold change [1]	log2 fold change [2]	log2 fold change [3]	log2 fold change [4]	log2 fold change [5]
SLC25A38 (UniProt Q96DW6)	0.099	0	0.013	-0.323	-0.047
TANK (UniProt Q92844)	0.04	-0.088	-0.023	-0.079	-0.025
SHC1 isoform 6 (UniProt P29353)	0.019	0.006	0.056	0.087	0.25
SH3BGRL2 (UniProt Q9UJC5)	0.048	0.085	-0.027	-0.001	0.083
SNAP23 (UniProt O00161)	0.059	-0.038	-0.005	0.007	0.066
SPNS1 (UniProt Q9H2V7)	0.05	0.017	0.023	-0.076	-0.019
SPATA5L1 (UniProt Q9BVQ7)	-0.019	0.036	0.006	-0.007	-0.039
SNX6, A0A0A0MRI2	0.014	0.006	0.016	0.017	0.115
SNCA (UniProt P37840)	0.211	0	-0.009	0.211	-0.077
STK17A (UniProt Q9UEE5)	–	–	–	–	0.148
SMPD2 (UniProt O60906)	–	–	–	-0.244	-0.05
TARDBP (UniProt K7EN94)	–	–	0.319	–	–
SNRPD2 (UniProt K7EJB5)	–	–	0.024	-0.047	–
TAF11 (UniProt Q15544)	–	–	0	-0.16	-0.073
SLC41A1 (UniProt Q8IVJ1)	–	–	–	–	-0.016
SHC1 (UniProt P29353)	–	–	–	–	0.201
SZT2 (UniProt Q5T011)	-0.285	-0.066	–	-0.148	0.105

Target	log2 fold change [1]	log2 fold change [2]	log2 fold change [3]	log2 fold change [4]	log2 fold change [5]
SSX5 isoform 2 (UniProt O60225)	0.022	0.03	-0.157	–	-0.253
STK26 isoform 3 (UniProt Q9P289)	–	–	–	0.166	–
SMIM1 (UniProt B2RUZ4)	0.053	-0.054	–	–	-0.028
SLCO4A1 (UniProt Q96BD0)	0.203	-0.372	–	–	-0.013
STN1 (UniProt Q9H668)	-0.125	0.073	-0.115	–	-0.049
SLC35A3 isoform 2 (UniProt Q9Y2D2)	–	–	0.008	–	-0.57
SRC isoform 2 (UniProt P12931)	-0.052	-0.412 (active)	–	-0.105	0.017
SLC25A36 (UniProt Q96CQ1)	–	–	0.013	0.035	0
STAR (UniProt P49675)	–	–	0.048	-0.077	-0.028
SPPL2A (UniProt Q8TCT8)	-0.148	0.118	0.087	–	0.098
SMARCA4 isoform 4 (UniProt P51532)	–	–	–	-0.007	0.131
SLC22A18 (UniProt Q96BI1)	0.07	0.048	-0.036	–	-0.088
SIX5 (UniProt Q8N196)	-0.011	0.034	–	-0.037	0.209
SKP2 (UniProt Q13309)	–	–	-0.015	-0.003	0.001
STK38L (UniProt Q9Y2H1)	–	–	–	-0.031	–
SIN3B (UniProt O75182)	–	–	-0.129	–	0.052

Source: the supplement of paper PMC10849652
